Assay results published in PubChem BioAssay (NCATS).
Results filed as inconclusive are left out. Where a call stands in place of a potency, no number is given. A number with no mark means an inactive call. The source made the active and inactive calls. Calls come from the whole dose curve; as a rule, active = well fitted curve in the direction sought with a large enough effect; inconclusive = small, poorly fitted or top-dose-only effect, or another doubt; inactive = no such curve, though single readings can be large; an effect the other way counts as inactive or inconclusive.

What was measured:
[1] = system: CRL-7250; assay: Cytotoxic Profiling of Annotated Libraries Using Quantitative High-Throughput Screening (AID 1296008); details: Five cell lines viability, CellTiter-Glo ATP luminescence, 48-72 h; max response: stronger effect = lower value; note: nearly all actives have a fitted effect of over 60% in size
Outline: (§1)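 Compounds were pin-transferred onto cells and incubated 48 or 72 hr at 37 degree Celsius, 95% humidity. CellTiter-Glo was added, plates sat 10 min at room temperature, then ATP-coupled luminescence was imaged as the viability read-out.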

[2] = system: HaCat; assay: as above; details: Five cell lines viability, CellTiter-Glo ATP luminescence, 48-72 h; max response: stronger effect = lower value
Outline: as §1

[3] = system: KB-3-1; assay: as above; details: Five cell lines viability, CellTiter-Glo ATP luminescence, 48-72 h; max response: stronger effect = lower value
Outline: as §1

[4] = system: NIH3T3; assay: as above; details: Five cell lines viability, CellTiter-Glo ATP luminescence, 48-72 h; max response: stronger effect = lower value
Outline: as §1

[5] = system: C33A; assay: Primary qHTS to identify gynecologic anti-cancer compounds using libraries of approved drugs and bioactive compounds (AID 1345084); details: Gynecologic cancer cell panel viability, ATPlite luminescence, 48 h; series mostly up to 57.5 µM; note: nearly all actives have a fitted effect of over 55% in size
Outline: (§2)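 Five-concentration response, 48 h; readout is ATP-driven luciferase luminescence.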

[6] = system: CAOV3; assay: as above; details: Gynecologic cancer cell panel viability, ATPlite luminescence, 48 h; series mostly up to 57.5 µM
Outline: as §2

[7] = system: CASKI; assay: as above; details: Gynecologic cancer cell panel viability, ATPlite luminescence, 48 h; series mostly up to 57.5 µM
Outline: as §2

[8] = system: Es-2; assay: as above; details: Gynecologic cancer cell panel viability, ATPlite luminescence, 48 h; series mostly up to 57.5 µM
Outline: as §2

[9] = system: HeLa; assay: as above; details: Gynecologic cancer cell panel viability, ATPlite luminescence, 48 h; series mostly up to 57.5 µM
Outline: as §2

[10] = system: Hek293T; assay: as above; details: Gynecologic cancer cell panel viability, ATPlite luminescence, 48 h, control line for the selectivity index; series mostly up to 57.5 µM
Outline: as §2

[11] = system: JEG-3; assay: as above; details: Gynecologic cancer cell panel viability, ATPlite luminescence, 48 h; series mostly up to 57.5 µM
Outline: as §2

[12] = system: OV90; assay: as above; details: Gynecologic cancer cell panel viability, ATPlite luminescence, 48 h; series mostly up to 57.5 µM
Outline: as §2

[13] = system: PA-1; assay: as above; details: Gynecologic cancer cell panel viability, ATPlite luminescence, 48 h; series mostly up to 57.5 µM
Outline: as §2

[14] = system: SKOV3; assay: as above; details: Gynecologic cancer cell panel viability, ATPlite luminescence, 48 h; series mostly up to 57.5 µM
Outline: as §2
Potency is the fitted concentration of half-maximal effect.

Compound | Potency [1] | Potency [2] | Potency [3] | Potency [4] | Potency [5] | Potency [6] | Potency [7] | Potency [8] | Potency [9] | Potency [10] | Potency [11] | Potency [12] | max response [1] [%] | max response [2] [%] | max response [3] [%] | max response [4] [%] | Potency [13] | Potency [14] | outcome [3] | outcome [1]
Cc1[nH]c2ccccc2c1CCNCc1ccc(/C=C/C(=O)NO)cc1 | 0.517 µM (active) | 0.184 µM (active) | 0.082 µM (active) | 0.366 µM (active) | 0.251 µM (active) | 1 µM (active) | 0.447 µM (active) | 0.355 µM (active) | 0.126 µM (active) | 1.58 µM (active) | 0.251 µM (active) | 1 µM (active) | – | – | – | – | – | – | – | –
COc1c2c(nc3occc13)C(CC=C(C)C)(OC)C(O)CC2 (configuration not stated) | – | – | – | – | inactive | inactive | inactive | inactive | inactive | inactive | inactive | inactive | -11.5 | -1.05 | -4.13 | -1.61 | inactive | inactive | – | –
O=[N+]([O-])c1cn2c(n1)OC[C@@H](OCc1ccc(-c3ccc(OC(F)(F)F)cc3)nc1)C2 | – | – | – | – | inactive | inactive | inactive | inactive | inactive | inactive | inactive | inactive | 2.36 | -7.6 | -0.53 | -0.0728 | inactive | inactive | – | –
CO[C@@H]1[C@H](O)CCC2(CO2)[C@H]1[C@@]1(C)O[C@@H]1CC=C(C)C (some centres not stated) | – | – | – | – | inactive | inactive | inactive | inactive | inactive | inactive | inactive | inactive | -6.79 | -1.46 | – | -13.7 | inactive | inactive | inactive | –
COC1C(OC(=O)/C=C/C=C/C=C/C=C/C(=O)O)CCC2(CO2)C1C1(C)OC1CC=C(C)C (configuration not stated) | – | – | – | – | inactive | inactive | inactive | inactive | inactive | inactive | inactive | inactive | -15.2 | -3.3 | – | 0.0729 | inactive | inactive | inactive | –
Cc1ccc(C2(C(=O)N3CCC(n4nc(-c5ccccc5)oc4=O)CC3)CC2)cc1 | – | – | – | – | inactive | inactive | inactive | inactive | inactive | inactive | inactive | inactive | -18.3 | -7.48 | -8.37 | -1.74 | inactive | inactive | – | –
Cc1cn2c(n1)Cc1ccc(Cl)cc1C(c1ccc(N)cc1)=N2 | – | – | – | – | inactive | inactive | inactive | inactive | inactive | inactive | inactive | inactive | -3.82 | 1.21 | 1.16 | -15.7 | inactive | inactive | – | –
C=CC1(C)CC(O)C(C(=C)C(=O)OC)C(O)C1C(=C)CO (configuration not stated) | – | – | – | – | inactive | inactive | inactive | inactive | inactive | inactive | inactive | inactive | -28 | -2.8 | 0.16 | -4.78 | inactive | inactive | – | –
NS(=O)(=O)c1ccc(N2CCN(CC[C@@H]3OCCc4ccccc43)CC2)cc1 | – | – | – | – | inactive | inactive | inactive | inactive | inactive | inactive | inactive | inactive | -8.79 | -12.7 | -10.3 | -0.981 | inactive | inactive | – | –
COc1c(F)cccc1C(=O)N1C[C@@H](C)CC[C@H]1CNc1ccc(Br)cn1 | – | – | – | – | inactive | inactive | inactive | inactive | inactive | inactive | inactive | inactive | -14.6 | 1.51 | -16 | -27.7 | inactive | inactive | – | –
O=C(C(Cc1cccc(C(F)(F)F)c1)NS(=O)(=O)c1cc(F)c2c(c1)CCNC2)N1CCCC1 (configuration not stated) | – | – | – | – | inactive | inactive | inactive | inactive | inactive | inactive | inactive | inactive | -1.14 | -1.4 | -6.26 | 1.31 | inactive | inactive | – | –
Cc1cccc(-c2[nH]ncc2-c2ccc(F)c(-c3cnn(CCO)c3)c2)n1 | – | – | – | – | inactive | inactive | inactive | inactive | inactive | inactive | inactive | inactive | -17.9 | 3.16 | -8.92 | -23.9 | inactive | inactive | – | –
CC(C)n1c(=O)c(C(=O)NC2CC3CCC(C2)N3C[C@@H](O)CN(C)S(C)(=O)=O)cc2ccccc21 (some centres not stated) | – | – | – | – | inactive | inactive | inactive | inactive | inactive | inactive | inactive | inactive | -15.6 | -16.2 | -11.4 | -22.5 | inactive | – | – | –
CC(C)(C)OC(=O)c1ncn2c1C(C)(C)Nc1ccccc1-2 | – | – | – | – | inactive | inactive | inactive | inactive | inactive | inactive | inactive | inactive | – | 2.2 | 0.574 | 0.0612 | inactive | inactive | – | inactive
COc1ccc(Sc2ccc(NC(=O)c3ccccc3Cl)cc2C#N)cc1 | – | – | – | – | inactive | inactive | inactive | inactive | inactive | inactive | inactive | inactive | -14.2 | -11.3 | -1.86 | -6.24 | inactive | inactive | – | –
CC(=O)[C@H]1CC[C@H]2[C@@H]3CC=C4C[C@@H](OS(=O)(=O)O)CC[C@]4(C)[C@H]3CC[C@]12C | – | – | – | – | inactive | inactive | inactive | inactive | inactive | inactive | inactive | inactive | – | 1.57 | 2.57 | -4.15 | inactive | inactive | – | inactive
C/C(=C\CCC(C)C1=CCC2(C)OC3=C(CC12)C(=O)C(O)CC3)CO (configuration not stated) | – | – | – | – | inactive | inactive | inactive | inactive | inactive | inactive | inactive | inactive | -17.6 | -38 | -18.5 | -0.114 | inactive | – | – | –
C[C@@H]1CC[C@@]23CC[C@]4(C)[C@@](C=CC5[C@@]6(C)CC[C@H](O)C(C)(C)C6CC[C@]54C)(OC2=O)C3[C@H]1C (some centres not stated) | – | – | – | – | inactive | inactive | inactive | inactive | inactive | inactive | inactive | inactive | – | -10.7 | 7.23 | 0.572 | inactive | – | – | inactive
CC(=O)OC[C@]12[C@H](OC(C)=O)[C@H](OC(=O)c3ccccc3)[C@@H]3[C@@H](OC(C)=O)[C@]1(OC3(C)C)[C@H](C)C[C@H](OC(C)=O)[C@@H]2OC(=O)c1ccccc1 | – | – | – | – | inactive | inactive | inactive | inactive | inactive | inactive | inactive | inactive | – | -0.678 | 4.67 | 3.09 | inactive | inactive | – | inactive
O=C(CSc1nc2ccccc2c(=O)n1-c1ccccc1)Nc1ccc2c(c1)CCC2 | – | – | – | – | inactive | inactive | inactive | inactive | inactive | inactive | inactive | inactive | 1.59 | -10.2 | – | -0.829 | inactive | inactive | inactive | –
CC(C)(CO)c1cc2cc(NC(=O)C3(c4ccc5c(c4)OC(F)(F)O5)CC3)c(F)cc2n1CC(O)CO (configuration not stated) | – | – | – | – | inactive | inactive | inactive | inactive | inactive | inactive | inactive | inactive | – | -17.2 | – | -6.55 | inactive | inactive | inactive | inactive
Nc1nc2c(cnn2CCCc2ccc(O)cc2)c2nc(-c3ccco3)nn12 | – | – | – | – | inactive | inactive | inactive | inactive | inactive | inactive | inactive | inactive | – | -2.77 | 8.63 | 3.84 | inactive | – | – | inactive
Cc1c(C(=O)NCc2cccnc2)nn(-c2ccc(Cl)cc2Cl)c1-c1ccc(Cl)cc1 | – | – | – | – | inactive | inactive | inactive | inactive | inactive | inactive | inactive | inactive | – | -13.1 | -24 | -4.76 | inactive | inactive | – | inactive
C[C@@H]1CC[C@]2(C(=O)O)CC[C@]3(C)C(=CCC4[C@@]5(C)CC[C@H](O)[C@](C)(C(=O)O)C5CC[C@]43C)C2[C@]1(C)O (some centres not stated) | – | – | – | – | inactive | inactive | inactive | inactive | inactive | inactive | inactive | inactive | -2.08 | 4.55 | 0.684 | -24.1 | inactive | inactive | – | –
O=C(c1ccc(F)cc1)N1CCCC(c2nc(-c3ccc(F)cc3)no2)C1 (configuration not stated) | – | – | – | – | inactive | inactive | inactive | inactive | inactive | inactive | inactive | inactive | -19.5 | -5.25 | -21.6 | -12.8 | inactive | – | – | –
NS(=O)(=O)c1ccc(N2N=C(c3ccccc3)CC2c2ccccc2)cc1 (configuration not stated) | – | – | – | – | inactive | inactive | inactive | inactive | inactive | inactive | inactive | inactive | -0.316 | 4.65 | -12.2 | 2.93 | inactive | inactive | – | –
